ST2 IL33 inh: inhibitors of human ST2 (IL1RL1) binding to IL-33, primary screen, biochemical, AlphaLISA | Interleukin-1 receptor-like 1 (Homo sapiens), Q01638 | AlphaLISA ST2-Fc/biotin-IL-33 interaction, 1 h | inhibition, % for hits at 17 µM | 2.3% of 78,000 active | AID 1259354, 2018; in the data active = inhibition above about 30%
Target sequence (Q01638 whole entry, looked up): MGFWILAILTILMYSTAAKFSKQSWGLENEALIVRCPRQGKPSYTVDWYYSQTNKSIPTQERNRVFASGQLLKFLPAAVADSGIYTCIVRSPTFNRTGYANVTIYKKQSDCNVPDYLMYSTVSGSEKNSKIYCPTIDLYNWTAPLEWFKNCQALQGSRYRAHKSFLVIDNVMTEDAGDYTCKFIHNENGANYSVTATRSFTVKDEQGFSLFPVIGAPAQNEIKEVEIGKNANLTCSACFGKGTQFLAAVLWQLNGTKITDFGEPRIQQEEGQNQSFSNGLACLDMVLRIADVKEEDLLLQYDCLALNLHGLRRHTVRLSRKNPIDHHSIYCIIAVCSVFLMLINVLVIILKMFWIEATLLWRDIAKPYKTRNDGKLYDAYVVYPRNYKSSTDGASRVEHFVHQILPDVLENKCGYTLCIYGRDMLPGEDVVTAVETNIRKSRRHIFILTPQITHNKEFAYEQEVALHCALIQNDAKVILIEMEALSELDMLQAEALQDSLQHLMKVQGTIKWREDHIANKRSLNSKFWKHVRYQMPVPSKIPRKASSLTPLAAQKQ
* marks the source's active call; other numbers are inactive results; i = inactive. The entries come from a sample that favours hits as a whole.

SMILES	ST2 IL33 inh
COc1cc(/C=C2/SC(=O)NC2=O)ccc1O	i
c1ccc(C2(c3ccccc3)OC(c3cccnc3)Nc3ccccc32)cc1 (stereo unspecified)	35.0%*
COc1ccc(C(=O)N[C@@H]2CN(C(=O)NC3CCCCC3)CCC[C@H]2O)cc1	82.0%*
COc1ccc(N2CCN(C(=O)c3sc4nc(-c5ccccc5)cn4c3C)CC2)cc1	i
Cc1cc(=O)c2c([nH]1)C(O)=C(CN(C)C)C(=O)C2=O	43.0%*
O=C(c1ccc(C(F)(F)F)cc1)N(Cc1ccccn1)CC1CCCO1 (stereo unspecified)	i
CCOc1ccc(S(=O)(=O)N(CC(=O)Nc2cccc(OC)c2)c2ccccc2)cc1	i
Cc1cc(N2CCCCC2)nc2ccc(NC(=O)CCC(=O)NCC3CCCO3)cc12 (stereo unspecified)	i
COC(=O)c1ccccc1NC(=O)N1CCC(n2cc(C3CC3)nn2)CC1	i
O=C(CCCNS(=O)(=O)c1cccs1)NCCc1ccc(Cl)cc1	i
CC1=NN(c2ccc(F)cc2)C(=O)/C1=C/c1ccc(N(C)C)c([N+](=O)[O-])c1	i
COc1cccc2cc(C(N)=O)c(=Nc3ccccc3C)oc12	i
Cc1c(C(=O)O)cccc1-c1ccc(/C=C/[N+](=O)[O-])o1	61.0%*
O=C(COc1ccc2c3c(c(=O)oc2c1)CCC3)c1ccccc1	i
COc1ccc(C2=NN(CC(=O)NCc3cccnc3)C(=O)CC2)cc1	i
O=C1C(Nc2cccc(C(F)(F)F)c2)=C(N2CCOCC2)C(=O)c2ccccc21	67.0%*
CC(C)CN(CC(C)C)S(=O)(=O)c1cccs1	i
Cc1ccc(S(=O)(=O)Nc2ccc3oc(C)c(C(=O)O)c3c2)cc1	i
Cc1ccc(F)c(-c2ncccc2C(=O)N2CCCC2)c1	i
c1ccc(C2(Cn3ccc4ccccc43)OCCO2)cc1	i
CN(C)CCCNc1ncnc2c1cnn2-c1ccc(Cl)cc1	i
CCN(CC)c1ccc(CN2CCN(C)CC2)cc1	56.0%*
COc1ccc(/C=C/C(=O)Nc2ccccc2C(=O)O)cc1OC	i
COc1ccc(CCn2cnc3sc4c(c3c2=N)CCCC4)cc1OC	i
Cc1cc2ccccc2n1CCNS(C)(=O)=O	i
SMILES	ST2 IL33 inh
O=C(Cc1ccccc1[N+](=O)[O-])N1CCN(c2ccccn2)CC1	i
Cn1c(CSc2nc3ccccc3o2)nc2ccccc21	i
CC1CC(C)CN(S(=O)(=O)c2ccc(Cl)cc2)C1 (stereo unspecified)	i
COc1cccc(CN2CC(C(=O)N(C)Cc3nc4ccc(F)cc4[nH]3)CCC2=O)c1 (stereo unspecified)	i
COc1ccc(-c2nccn2CCc2ccncc2)c(Cl)c1OC	i
O=C(NCCNc1cccnc1)c1ccc(-c2ccn[nH]2)cc1	i
O=C(NS(=O)(=O)c1ccc(NS(=O)(=O)c2cccs2)cc1)c1ccccc1	i
O=[N+]([O-])c1nn(-c2ccccc2)[n+]([O-])c1N1CCCCCC1	i
COc1cc([N+](=O)[O-])ccc1NC(=O)COc1ccc(Br)cc1C	i
Cc1ccc(C)c(N2CCN(Cc3cc4c(cc3[N+](=O)[O-])OCO4)CC2)c1	32.0%*
COc1cc(/C=C2\C(=O)N(c3ccc(Cl)c(C(=O)O)c3)N=C2C)cc(OC)c1OC	56.0%*
Cc1nn(C(=O)c2cccnc2)c(C)c1Sc1ccc(Br)cc1	i
CC(=O)Nc1ccc(NC2=CC(=NS(=O)(=O)c3ccc(C)cc3)c3ccccc3C2=O)cc1	48.0%*
O=[N+]([O-])c1ccc(/C=C/c2ccc3ccccc3n2)o1	67.0%*
Cc1cc(NC(=O)c2cccs2)n(-c2nc3ccccc3n2C)n1	i
Cc1cccc2sc(NC(=O)c3ccc(Cl)cc3[N+](=O)[O-])nc12	i
CC1=C(C(=O)Nc2ccc(C)cc2C)C(c2ccc(N(C)C)cc2)n2nnnc2N1 (stereo unspecified)	i
Cc1nnc(SCC(=O)Nc2ccc(Oc3ccc(Cl)cc3)cc2)s1	i
CCc1cccc(OCCOCCN2CCCC2)c1	i
CC1=NCCN1S(=O)(=O)c1cc(C)c(Cl)cc1Cl	i
Cc1cc(N2CCN(C)CC2)nc2ccc(NC(=O)CCC(=O)NCC3CCCO3)cc12 (stereo unspecified)	i
CCOc1ccc(C(=O)Nc2ccc3oc(-c4ccncc4)nc3c2)cc1[N+](=O)[O-]	i
CC1CC(C)CN(C(=O)CNC(=O)Cn2ccc3ccccc3c2=O)C1 (stereo unspecified)	i
CC(C)(C)c1ccc(S(=O)(=O)N2CCc3nc4ccccc4c(C(=O)O)c3C2)cc1	i
COc1ccccc1/C=C/C1=NC(=C\c2ccc(SC)cc2)/C(=O)O1	i
SMILES	ST2 IL33 inh
CCOc1ccccc1NC(=O)c1ccccc1C	i
CN1CCN(C(=O)CN2C(=O)S/C(=C\c3ccc(Cl)cc3)C2=O)CC1	i
COc1ccc2c(=O)c(-c3ccc4c(c3)OCCCO4)coc2c1	i
CCn1c(C2CCN(Cc3cnc(N4CCCCC4)nc3)CC2)n[nH]c1=O	i
COc1ccccc1C1C(Oc2ccccc2C)C(=O)N1c1cccc([N+](=O)[O-])c1 (stereo unspecified)	33.0%*
COc1ccccc1CN1CCSCC1	i
COc1ccc(C2SCC(=O)N2c2c(C)n(C)n(-c3ccccc3)c2=O)cc1OC (stereo unspecified)	i
Cc1sc(N=Cc2ccc(Br)cc2)c(C#N)c1C	55.0%*
N#C/C(=C\c1ccc(I)cc1)c1nc(-c2ccc([N+](=O)[O-])cc2)cs1	i
COc1ccc(Nc2ccc(OC)cc2)cc1	70.0%*
CC(=O)N1CCC(N(C)Cc2nncn2C(C)C)CC1	i
CNC(=O)c1cc(-c2cc(OC)cc(OC)c2)ccc1Cl	i
COc1ccc(-c2nc(N)sc2C)cc1	i
CN(C)c1ccc(C(=O)N[C@H]2C[C@@H](c3nc(-c4cccnc4)no3)N(C)C2)cc1	58.0%*
CCn1c(C)csc1=NC(=O)c1ccccc1O	i
Cc1ccc(N=C2c3cc([N+](=O)[O-])ccc3-c3ncccc32)cc1	i
Cc1cc(C)c(S(=O)(=O)N=C2C=CC(=O)c3ccccc32)c(C)c1	39.0%*
O=C1OC(c2cc([N+](=O)[O-])ccc2Cl)=N/C1=C\c1cccc(I)c1	i
O=C(Nc1ccccc1)Nc1cccc([N+](=O)[O-])c1	i
COc1ccc(N2CCCS2(=O)=O)cc1NC(=O)COc1ccc(F)cc1	i
COC(=O)[C@@H]1Cc2ncn(C)c2CN1S(=O)(=O)c1ccc(C#N)cc1	i
O=c1oc(-c2ccccc2Cl)nc2ccc(Br)cc12	i
NC(=O)c1ccc(NC(=O)C2CCN(C(=O)Cc3ccccc3)CC2)cc1	i
COc1cccc(NC(=O)/C(C#N)=C\c2cn(Cc3ccccc3)c3ccccc23)c1	35.0%*
O=C(CSc1nc2c(c(=O)n1-c1ccc(F)cc1)SCC2)Nc1cccc(Cl)c1	i
SMILES	ST2 IL33 inh
NNC(=O)C1CC1c1ccccc1 (stereo unspecified)	i
CC1=C(C(=O)Nc2ccc(C)cc2C)C(c2cccc(Br)c2)n2nnnc2N1 (stereo unspecified)	i
COc1ccccc1NC1=CC(=O)CC(c2ccccc2)C1 (stereo unspecified)	i
CC12COc3ccccc3C1c1sc(=O)[nH]c1SC2 (stereo unspecified)	32.0%*
CCOc1ccc(Cn2c(CNS(=O)(=O)c3c(C)cc(C)cc3C)nc3cccnc32)cc1	i
O=C(NCc1n[nH]c2c1CCC2)c1coc2c1C(=O)CCC2	i
COc1ccccc1NC1=CC(=NS(=O)(=O)c2ccc(Cl)cc2)c2ccccc2C1=O	95.0%*
CC(C)C(C(=O)NC1CCCCC1)N1C(=O)c2ccccc2C1=O (stereo unspecified)	i
